PubChem BioAssay
Activity calls are given as the source filed them. The rule behind the calls is not given here.

The molecules below were run against Pantothenate synthetase (Mycobacterium tuberculosis (strain ATCC 25618 / H37Rv)) (UniProt P9WIL5) (assay: Coupled enzyme confirmation of inhibitors against recombinant Mtb PanC (AID 375;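 note: 0% = full reaction with vehicle and 100% = no enzyme background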)). Details: coupled enzyme assay; at 10 µM, active compounds read high.
Sequence of Pantothenate synthetase (Mycobacterium tuberculosis (strain ATCC 25618 / H37Rv)) (P9WIL5 whole entry, looked up): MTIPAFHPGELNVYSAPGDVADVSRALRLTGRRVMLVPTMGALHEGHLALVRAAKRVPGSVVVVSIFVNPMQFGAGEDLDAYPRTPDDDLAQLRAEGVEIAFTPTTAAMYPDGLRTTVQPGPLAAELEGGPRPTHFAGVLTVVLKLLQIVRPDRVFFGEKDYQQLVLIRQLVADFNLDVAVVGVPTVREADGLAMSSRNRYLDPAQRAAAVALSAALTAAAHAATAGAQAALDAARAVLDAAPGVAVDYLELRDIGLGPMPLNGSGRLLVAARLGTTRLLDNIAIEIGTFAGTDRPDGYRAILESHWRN
For `Cc1ccc(C(=O)Nc2c(C(=O)N3CCOCC3)cnn2-c2ccccc2)cc1`, the inhibition was 0% (inactive).
In the case of `c1ccc(-c2nnc(CSc3nncs3)o2)cc1`, the inhibition is reported as 0% (inactive).
With `O=C(Nc1cccnc1N1CCOCC1)c1ccco1` the inhibition was 10% (inactive).
With `COc1ccc(-c2[nH]nc3c2C(c2ccccc2OC(=O)N2CCOCC2)C(C#N)=C(N)O3)cc1` (configuration not stated) the inhibition was 5% (inactive).
For `Cc1ccc(-c2noc(CCC(=O)NC3CCCc4ccccc43)n2)cc1` (configuration not stated), the inhibition was 2% (inactive).
In the case of `COc1ccc(NC(=O)CSc2nnc(Cc3cccn3C)n2-c2ccc(F)cc2)cc1OC`, the inhibition is reported as 0% (inactive).
In the case of `CCOc1cccc(C(=O)N(Cc2ccc(F)cc2)C2CCS(=O)(=O)C2)c1` (configuration not stated), the inhibition is reported as 3% (inactive).
For `COC(=O)Nc1ccc(S(=O)(=O)N2CCN(c3ccc(F)cc3)CC2)cc1`, the inhibition was 0% (inactive).
`O=C1NCC(COCc2ccccc2)O1` (configuration not stated) was tested, and the inhibition was 3% (inactive).
With `O=C(NCC1CCCO1)c1ccc(N2CCCCC2)nc1` (configuration not stated) the inhibition was 0% (inactive).
For `CC(=O)N(C(C)=O)c1ncc2c([nH]c3ccccc32)c1C#N`, the inhibition was 0% (inactive).
With `O=C(c1ccco1)N1CCN(CC2CC3C=CC2C3)CC1` (configuration not stated) the inhibition was 7% (inactive).
With `CCOc1ccccc1N(CC(=O)NC1CCCC1)C(=O)CCCC(=O)Nc1ccccn1` the inhibition was 5% (inactive).
With `Cc1ccc2[nH]cc(C(=O)CN3CCC4(CC3)OCCO4)c2c1` the inhibition was 0% (inactive).
`CC(=O)c1ccc2c3c(cccc13)C(=O)N(c1c(C)nn(C)c1C)C2=O` was tested, and the inhibition was 0% (inactive).
In the case of `Cc1sc2nc(SCc3nc4ccccc4[nH]3)n(Cc3ccco3)c(=O)c2c1C`, the inhibition is reported as 2% (inactive).
`Cc1csc2ncc(C(=O)N3CCc4ccccc43)c(=O)n12` was tested, and the inhibition was 6% (inactive).
`CC1CCN(S(=O)(=O)c2ccc3[nH]c(=O)cc(C(=O)O)c3c2)CC1` was tested, and the inhibition was 0% (inactive).
For `Cc1ccc2nc(-c3ccc4c(c3)OCCO4)cc(C(=O)O)c2c1`, the inhibition was 0% (inactive).
With `O=C(OCC#CCSc1nc2ccccc2o1)c1ccco1` the inhibition was 0% (inactive).
With `c1ccc2c(c1)nc(NCCN1CCOCC1)c1nncn12` the inhibition was 2% (inactive).
In the case of `O=C(O)c1cccc(NS(=O)(=O)c2ccc3nnn(O)c3c2)c1`, the inhibition is reported as 0% (inactive).
